Compound activity as filed in PubChem.
In the library only some 1.9% were active in any assay of this set; here they are far more common.
CR mimetic SO: lowers age-related superoxide in aged yeast cells; S. cerevisiae aged cells, superoxide DHE fluorescence; hits give low values; superoxide response (% of plate mean), % at 10 µM; AID 2690; 0.18% of 330,000 active;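 active = superoxide response under a set limit, about three screen SD below normal, cut at about 65% in these data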;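 note: yeast aged for seven days with compound at 30 °C before DHE staining; 100% = average MFI of all compound-treated wells on the plate with controls excluded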
LANA-H2A inh: blocks KSHV LANA binding to histone H2A/H2B; 0.6% of 320,000 active; Q9QR71; inhibition, % (test concentration not listed); cell-free LANA-H2A/H2B peptide, fluorescence polarization; in the data active = inhibition mostly above about 10%, no sharp cut-off; inactive = mostly below about 6.7%
GLD-1 RNA inh: GLD-1-TGE RNA interaction inhibition (C. elegans); purified GLD-1 + fluorescein TGE RNA, fluorescence polarization; Q17339; 0.44% of 320,000 active; inhibition, % at 5.96 µM;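 active = percent inhibition above a per-plate cutoff, the plate mean of test compounds plus 3 SD, cut at about 30% in these data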;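 note: 0% = DMSO wells with GLD-1 and probe and 100% = wells lacking GLD-1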
Target sequence (Q17339 whole entry, looked up): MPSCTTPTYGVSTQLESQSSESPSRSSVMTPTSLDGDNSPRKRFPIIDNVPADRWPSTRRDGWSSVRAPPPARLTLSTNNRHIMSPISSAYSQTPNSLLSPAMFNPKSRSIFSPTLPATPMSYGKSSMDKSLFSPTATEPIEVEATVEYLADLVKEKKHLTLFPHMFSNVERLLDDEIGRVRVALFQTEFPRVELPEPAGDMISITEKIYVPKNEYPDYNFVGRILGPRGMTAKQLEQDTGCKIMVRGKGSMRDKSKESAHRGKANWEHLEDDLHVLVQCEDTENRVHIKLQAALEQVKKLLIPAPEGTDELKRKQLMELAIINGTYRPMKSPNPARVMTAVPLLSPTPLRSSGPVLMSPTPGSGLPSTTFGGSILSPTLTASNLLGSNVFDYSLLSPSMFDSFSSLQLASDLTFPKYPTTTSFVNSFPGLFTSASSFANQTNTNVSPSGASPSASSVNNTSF
BCLXL inh: inhibitors of human Bcl-xL. Q07817. GST-Bcl-xL / FITC-Bim BH3 peptide fluorescence polarization. inhibition, % at 10.9 µM. 0.7% of 320,000 active. AID 2129;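 active = inhibition above the mean of all tested compounds plus 3 SD, cutoff set per campaign, cut at about 30% in these data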;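 note: 0% = DMSO wells and 100% = unlabeled Bim-BH3 peptide competitor; inhibitors lower millipolarization by displacing the labeled peptide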
MEX-5 binding: C. elegans MEX-5 TCR-2 RNA binding activity | MEX-5/FITC-TCR2 RNA binding, fluorescence polarization; hits give low values | 0.38% of 300,000 active | activity score (negative = inhibition of binding), % at 10 µM | Q9XUB2;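 active = inhibition past about -25% in most replicates, and total fluorescence under double the plate's negative control median, limit read from the data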;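 note: 0% = DMSO and -100% = 5 µM competing unlabeled TCR2 RNA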
MCL1 BIM primary: MCL1-BIM-BH3 interaction inhibition (human); Q07820; GST-MCL1 / FITC-Bim-BH3 fluorescence polarization; inhibition, % at 10.9 µM; 0.68% of 320,000 active;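 active = inhibition above the mean inhibition of all tested compounds plus 3 SD, set per campaign, cut at about 40% in these data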;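 note: 0% = DMSO wells and 100% = unlabeled Bim-BH3 peptide control; higher means more loss of mP so more displacement of Bim peptide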
BCLXL inh confirm: Bcl-xL (human) inhibition, MCL1 counter-screen confirmation; shares compounds with MCL1 BIM primary; inhibition, % at 10.9 µM; GST-Bcl-xL / FITC-Bim BH3 peptide FP binding; 54% of 1,700 active;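 active = inhibition above a cutoff equal to the mean inhibition of all tested compounds plus 3 SD, cut at about 30% in these data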;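 note: 0% = DMSO wells and 100% = unlabeled Bim BH3 control peptide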
MCL1 BIM confirm: confirmation of human MCL1 and BIM-BH3 interaction inhibitors; shares compounds with MCL1 BIM primary; GST-MCL1 / FITC-Bim-BH3 fluorescence polarization; inhibition, % at 10.9 µM; 61% of 1,700 active; AID 2168;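 active = inhibition above the average of all tested compounds plus 3 SD, cut at about 40% in these data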;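 note: 0% = DMSO wells and 100% = unlabeled Bim-BH3 control peptide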
GLD1 RNA confirm: confirmation of C. elegans GLD-1 TGE RNA binding inhibitors. shares compounds with GLD-1 RNA inh. GLD-1/FL-TGE RNA fluorescence polarization, biochemical. inhibition, % at 5.96 µM. 10% of 550 active. AID 2459;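 active = average inhibition across triplicates above the hit cutoff set in the primary screen, cut at about 32% in these data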;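 note: 0% = GLD-1 with RNA probe and DMSO and 100% = wells lacking GLD-1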
Starred values were filed as active, the others as inactive; u = inconclusive; x = no result given; + = active, no number.

SMILES	CR mimetic SO	LANA-H2A inh	GLD-1 RNA inh	BCLXL inh	MEX-5 binding	MCL1 BIM primary	GLD1 RNA confirm	others
OCCC1CN(Cc2cccc3nccnc23)CCN1Cc1ccc(F)cc1 (stereo unspecified)	95	-12	46*	60*	-1	60*	-1	BCLXL inh confirm=9;MCL1 BIM confirm=7
Cc1c(C(=O)O)oc2ccc(S(=O)(=O)NCc3ccc(F)cc3)cc12	75	8	1	6	0	3	x
Cn1c(=O)c2c(ncn2CC(=O)OCCCC(=O)c2ccc(Br)cc2)n(C)c1=O	102	6	4	x	x	x	x
Cc1ccc(CNC(=O)c2ccc(NS(=O)(=O)c3cccs3)cc2)cc1	89	1	-6	1	1	-4	x
Cc1ccc(NC(=O)CS(=O)CC(=O)Nc2ccccc2-c2ccc(C)o2)cc1 (stereo unspecified)	109	0	66*	72*	1	88*	6	BCLXL inh confirm=10;MCL1 BIM confirm=9
N#Cc1ccc2ccn(CC(=O)NC3CCCCCC3)c2c1	100	0	6	-1	-3	-5	x
O=C(CCN1C(=O)/C(=C\c2ccco2)SC1=S)Nc1ccc(C(=O)O)c(O)c1	72	2	0	31*	u	64*	x	BCLXL inh confirm=14;MCL1 BIM confirm=23
COCCCNC(=O)C[C@H]1C[C@H](C(=O)N2CCCCC2)[C@@]2(CCc3ccccc3)c3[nH]c4cc(CCC(=O)N(C)C)ccc4c3CCN2C1=O	113	x	x	x	x	x	x
O=C(COC(=O)/C=C/c1cccc(Cl)c1)Nc1ccccc1-c1ccccc1	111	0	47*	-1	1	5	-2
O=C(O)c1ccccc1-c1ccc(/C=c2\sc3nc4cc(Br)cnc4n3c2=O)o1	107	-22	11	38*	5	60*	x	BCLXL inh confirm=-30;MCL1 BIM confirm=-62
O=c1cc(O)c2ccc(O)cc2o1	115	-4	9	5	-8	2	x
O=C(CSc1nnc(SCc2ccccc2)s1)N/N=C/C=C/c1ccco1	106	-1	5	9	1	58*	x	BCLXL inh confirm=23;MCL1 BIM confirm=67*
CCOc1ccc(NC(=O)CC2S/C(=N/N=C3CCCCCC3)NC2=O)cc1 (stereo unspecified)	99	-4	39*	0	1	2	1
COc1ccc(NS(=O)(=O)c2ccc3c(c2)[C@H]2C=CC[C@H]2[C@@H](c2ccc(C(=O)O)cc2)N3)cc1	90	-5	9	27	-61*	54*	x	BCLXL inh confirm=11;MCL1 BIM confirm=27
COc1cccc(OC)c1C(=O)Nc1ccc(NC(=O)c2ccco2)cc1	96	-6	-6	4	-1	2	x
CSCC[C@H](NC(=O)C1CCN(S(=O)(=O)c2ccc(C)cc2C)CC1)c1nc2ccccc2[nH]1	97	2	6	x	x	x	x
CC1CCCN(C(=O)COC(=O)c2cc(Br)ccc2O)C1 (stereo unspecified)	114	2	7	x	x	x	x
CCOC(=O)C1CCN(C(=O)c2ccc3c(c2)NC(=O)/C(=C\c2ccc(C)cc2)S3)CC1	120	12	35*	37*	u	42*	19
CC(C)N(Cc1nccn1C)C(=O)CC1C(=O)NCCN1Cc1ccc(F)c(F)c1 (stereo unspecified)	98	0	38*	25	-3	26	2
Cc1nc(SCC(=O)Nc2c(C)n(C)n(-c3ccccc3)c2=O)[nH]c(=O)c1Cc1ccccc1	92	12	47*	55*	2	71*	7	BCLXL inh confirm=11;MCL1 BIM confirm=5
CC(C)Cn1nc(C(=O)Nc2nnc(C3CC3)s2)c2ccccc2c1=O	104	-3	-5	1	x	0	x
CCc1ccc(C(=O)NNC(=O)c2c(CC)noc2C)cc1	122	0	2	2	0	3	x
Cn1c(C=O)c(C#Cc2ccccc2)c2ccccc21	106	-7	2	1	x	-2	x
CCCN1C(=O)c2ccccc2NC1c1ccc(Cl)c(Cl)c1 (stereo unspecified)	103	0	15	0	0	1	x
COc1ccc(-n2c(N)c(C(=O)Nc3c(C)n(C)n(-c4ccccc4)c3=O)c3nc4ccccc4nc32)cc1	117	0	15	23	-12	23	x
SMILES	CR mimetic SO	LANA-H2A inh	GLD-1 RNA inh	BCLXL inh	MEX-5 binding	MCL1 BIM primary	GLD1 RNA confirm	others
O=C(Nc1ncccc1O)c1cccc(S(=O)(=O)N2CCc3ccccc32)c1	109	0	3	5	0	6	x
CCC(C)Sc1ccc([C@@H]2[C@H]3C(=O)N(CC)C(=O)[C@H]3[C@]3(C(=O)OC)CCCCN23)cc1 (stereo partly specified)	102	-8	-1	-9	x	-13	x
COc1cc(OC)cc(C(=O)NNC(=O)CN2C(=O)NC(C)(c3ccccc3)C2=O)c1 (stereo unspecified)	129	3	-6	-3	-1	-2	x
COc1cc2cc(C)c(SCC(=O)N3CCOCC3)nc2cc1OC	95	3	33*	53*	2	56*	x	BCLXL inh confirm=10;MCL1 BIM confirm=16
CCCCN(C(=O)C1CC(=O)N(c2ccc3c(c2)OCCO3)C1)c1c(N)n(CCC)c(=O)[nH]c1=O (stereo unspecified)	100	2	6	x	x	x	x
CCCCC1OC23CCCCC2C(C#N)(C(=N)O3)C1(C#N)C#N (stereo unspecified)	109	-4	54*	78*	1	78*	-6	BCLXL inh confirm=14;MCL1 BIM confirm=27
CCOC(=O)CC(=O)CSc1nc(-c2cccnc2)cc(C)c1C#N	96	x	36*	61*	-1	62*	3	BCLXL inh confirm=8;MCL1 BIM confirm=-1
CCOC(=O)/C=c1\s/c(=C\c2ccccc2C)c(=O)n1CC(=O)NCc1ccc2c(c1)OCO2	109	1	-7	-5	-2	-31	x
CCC1CCC2(CC1)NC(=O)N(CC(=O)N1CCc3ccccc31)C2=O (stereo unspecified)	109	0	5	x	x	x	x
COc1ccc2[nH]c(C)c(CCN(Cc3cccs3)C(=S)Nc3ccccc3)c2c1	108	13	46*	79*	-2	88*	11	BCLXL inh confirm=38*;MCL1 BIM confirm=59*
Cc1ccc2nc(-c3ccc(-c4cccc(Cl)c4)cc3)c(NCc3ccccc3)n2c1	89	0	1	50*	4	78*	x	BCLXL inh confirm=24;MCL1 BIM confirm=19
Cc1ccc(C(=O)NNC(=O)c2ccc(NS(=O)(=O)c3cccs3)cc2)o1	95	1	46*	61*	x	+	-5	BCLXL inh confirm=-1;MCL1 BIM confirm=-3
CNc1snc(C)c1C(=O)OC(C)C(=O)Nc1ccc(F)cc1 (stereo unspecified)	109	2	5	5	x	0	x
Nc1c(O)ccc2c1C(=O)c1ccccc1C2=O	120	2	72*	105*	-39*	105*	53*	BCLXL inh confirm=111*;MCL1 BIM confirm=127*
CC1CCCC(C)N1NC(=O)c1cccc(S(=O)(=O)N2CCc3ccccc32)c1 (stereo unspecified)	97	0	-3	3	-1	-5	x
